Molecules are shown by their SMILES. The source made the active and inactive calls. Calls come from the whole dose curve; as a rule, active = well fitted cell-killing curve with a large enough effect in the repeat runs; inconclusive = weak or mixed curves, or effect the other way; inactive = flat fitted curve, though single readings scatter.
% is set by controls: 0 for no effect and ±100 for the full control effect.

This assay can be described thus: qHTS assay to identify small molecule HDAC inhibitors - cell viability counter screen (AID 1259365). Note: nearly all actives have a fitted effect of over 50% in size. Particulars: HCT-116 viability, CellTiter-Glo ATP luminescence, 2 h; series mostly up to 92.4 µM; activity change, negative = cytotoxicity: at the top concentration. From the text: U.S. Tox21 Program National Center for Advancing Translational Sciences [NCATS] NIH Chemical Genomics Center [NCGC] U.S. Environmental Protection Agency [EPA] National Institutes of Environmental Health Sciences [NIEHS] National Toxicology Program [NTP] U.S. Food and Drug Administration [FDA] Tox21 Assay Overview: Histone deacetylases (HDACs) are a group of epigenetic enzymes that regulate gene expression by histone deacetylation. HDACs are capable of introducing epigenetic modifications and such aberrations contribute to the onset and progression of several human diseases, thus making HDACs a popular therapeutic target. For identifying endogenous class I/II HDAC inhibitors a homogenous, luminogenic HDAC I/II cell based assay was used to measure the relative activity of class I and II HDACs from cells. Wild type HCT-116 cells were used to screen Tox21 compound libraries for identifying class I/II HDAC inhibitors.
Tox21 Assay Protocol Summary: HCT-116 cells were dispensed at 1,500 per well in 5uL of culture medium into white solid bottom 1536-well plates (Greiner Bio-One, Monroe, NC) using a Multidrop Combi (Thermo Scientific, Waltham, MA) dispenser. The assay plates were incubated at 37 C and 5% CO2 for an overnight, and then 23nL of compounds dissolved in DMSO and positive control were transferred using a Pintool station (Wako, San Diego, CA). The assay plates were incubated at 37C and 5% CO2 for 2hr. After compound treatment, 4uL of CellTiter-Glo reagent (Promega Corporation, Madison, WI) was added to each well of the assay plates using Flying Reagent Dispenser (FRD, Aurora Discovery, San Diego, CA) and incubated the assay plates at room temperature for 30min. The luminescence signal was quantified using a ViewLux plate reader (Perkin Elmer, Shelton, CT).
On to `O=C(O)CCSCCC(=O)O`, for which the “activity change, negative = cytotoxicity” value is -0.134% (inactive).
Consider `N[C@H](C(=O)O)[C@@H](O)c1ccc(O)c(O)c1`, for which the “activity change, negative = cytotoxicity” value was -1.69% [at 42.5 µM] (inactive).
Take `CNCC(O)c1ccc(O)c(O)c1` (stereo not given): the “activity change, negative = cytotoxicity” value is -6.47% [at 42.5 µM] (inactive).
The value for `CC(C#N)(CCC(=O)O)N=NC(C)(C#N)CCC(=O)O` (stereo not given) was 1.63% (inactive).
The value for `CCN[C@@H]1C[C@H](N)[C@@H](OC2OC(CN)=CCC2N)[C@H](O)[C@H]1O[C@H]1OC[C@](C)(O)[C@H](NC)[C@H]1O` (stereo not given in full) was 1.54% [at 0.349 µM] (inactive); that for `CC(C)=CCC/C(C)=C/C#N` was 0.585% (inactive).
For the molecule `CCOC(=O)COC(=O)c1ccccc1C(=O)OCC`, the “activity change, negative = cytotoxicity” value was 1.27% (inactive).
The value for `CC(C)(C)OC(=O)c1cccc(N)c1` was -0.163% (inactive); that for `CC/C=C\CCOC(C)OCC` (stereo not given) was -0.2% [at 42.5 µM] (inactive); that for `CC(C)(C)C(=O)Oc1ccc(S(=O)(=O)Nc2ccccc2C(=O)NCC(=O)O)cc1` was 1.4% [at 42.5 µM] (inactive).
With `O=S(=O)(O)c1cccc2ccccc12` the figure was -2.13% (inactive); with `O=S(=O)(O)c1cccc2c(S(=O)(=O)O)cccc12`, 5.08% (inactive).
With `O=C(O)c1cc(C(=O)O)cc(C(=O)O)c1` the figure was -6.03% (inactive); with `CNCCO`, -0.0593% (inactive); with `Clc1cc(Cl)cc(Cl)c1`, 1.96% (inactive).
Turning to `CCCCOCCOC(=O)CCCCCCCCC(=O)OCCOCCCC`, the “activity change, negative = cytotoxicity” value is -2.36% (inactive).
With `CC(=O)c1ccccc1[N+](=O)[O-]` the figure was -0.185% (inactive); with `COc1cc(-c2ccc(=O)[nH]n2)ccc1OC(F)F`, -1.81% [at 42.5 µM] (inactive); with `CC(C)CCCO`, -1.66% (inactive).
Turning to `C[N+](C)(CCOc1ccccc1)Cc1cccs1`, the “activity change, negative = cytotoxicity” value was -3.38% [at 42.5 µM] (inactive).
With `CCCC[N+](C)(CCCC)CCCC` the figure was -9.63% (inactive); with `CCCc1ncc(C[n+]2ccccc2C)c(N)n1`, -1.06% [at 42.5 µM] (inactive); with `CCOC(=O)COc1cc(-n2ncc(C(F)(F)F)c(C)c2=O)c(F)cc1Cl`, -0.73% (inactive).
The value for `O=[N+]([O-])c1ccc(/C=N\O)o1` was -3.29% [at 42.5 µM] (inactive).
With `O=C(O)CCCC[P+](c1ccccc1)(c1ccccc1)c1ccccc1` the figure was 2.47% [at 42.5 µM] (inactive); with `Cc1cccc(C)c1NC(=O)CC12CCCN1CCC2`, -0.493% [at 42.5 µM] (inactive).
For the molecule `CNC(=O)Nc1ccc(Cl)c(Cl)c1`, the “activity change, negative = cytotoxicity” value is 2.81% (inactive).
The value for `CCOC(=O)C1=NOC(c2ccccc2)(c2ccccc2)C1` was -1.88% (inactive); that for `C=C[Si](OC(C)=O)(OC(C)=O)OC(C)=O` was -1.25% (inactive); that for `CCOc1ccccc1OCC` was 1.48% (inactive).
Regarding `CC(C)COC(=O)c1ccc(N)cc1`, the “activity change, negative = cytotoxicity” value is -0.602% [at 42.5 µM] (inactive).
With `O=C(O)Cc1csc(-c2ccc(Cl)cc2)n1` the figure was -4.02% [at 42.5 µM] (inactive); with `CCN1CCOCC1`, -0.534% (inactive).
With `CC(=O)c1ccc2ccccc2c1` the figure was -0.0213% (inactive).
With `[K+]` the figure was 0.658% (inactive); with `C[N+](C)(C)CCCCCCCCCC[N+](C)(C)C`, 1.02% [at 42.5 µM] (inactive).
`O=C1CCCCCCCCCCCCCCO1`: the “activity change, negative = cytotoxicity” value was -0.0251% (inactive).
With `CC(C(=O)O)c1cccc(Oc2ccccc2)c1` (stereo not given) the figure was 0.0081% [at 42.5 µM] (inactive).
The value for `CCCC(=O)O[C@]1(C(=O)CC)CC[C@H]2[C@@H]3CCC4=CC(=O)CC[C@]4(C)[C@H]3[C@@H](O)C[C@@]21C` was -4.84% [at 42.5 µM] (inactive); that for `Cc1cc(C)c(N=Nc2c(O)c(S(=O)(=O)O)cc3cc(S(=O)(=O)O)ccc23)cc1C` was -2.91% [at 8.39 µM] (inactive).

The values above are taken from PubChem BioAssay (Tox21).
